# Results from PubChem BioAssay AID1259415 (National Center for Advancing Translational Sciences (NCATS), 2018).
# “And” between values parts separate entries of the source, which are not always exact repeats. Identical values can stand only once. Out of some 410,000 compounds screened, about 18,000 (4.4%) were called active. Another 7% or so got no clear call; they are omitted. This is one part of a sample in which actives are shown more often than they occur. Values without a mark were called inactive. Cut-off read from the data, not from the text of the source: active = activity change below about -60%; inconclusive = no clear call, values can overlap the other calls; inactive = above about -39%.
# Assay: qHTS Assay for inhibitors of the human cytomegalovirus (HCMV)
# Conditions: HFF cells, HCMV-luciferase reporter, 72 h; at 57.5 µM; hits give low values
# How it was run: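 Steps: HFFs plated, 16 h 37C; compounds added; HCMV-luciferase added to MOI 1 PFU/cell; 72 h 37C; OneGlo reagent, 5 min room temperature; luminescence read, normalized to controls.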
# % is set by controls: 0 for no effect and ±100 for the full control effect.
row,SMILES,"activity change, negative = inhibition"
1,CC(C)(CNC(=O)c1ccc(Cl)c(S(=O)(=O)N2CCc3ccccc3C2)c1)N1CCOCC1,-77.7% (active)
2,OC[C@@H]1CN(C2CCCC2)C[C@H](n2cnc3c(NC4CCC4)ncnc32)O1,-6.08%
3,O=C1C=C(NCCNc2c(F)c(F)c(CO)c(F)c2F)CCC1,74.7%
4,CCC(Sc1nc2n[nH]c(C)c2c(=N)n1-c1ccccc1Cl)C(=O)N(CC)CC (stereo not given),10.8%
5,COc1ccc(S(=O)(=O)N2CCC(C(=O)N3CCCC3)CC2)cc1C,1.95%
6,Cn1nnnc1SCCCNCc1cccc(OCc2ccc(Cl)cc2)c1,12.4%
7,OCCN1CCN(C(=S)c2ccc(-c3ccccc3)cc2)CC1,-79.4% (active)
8,O=C1NC(=O)C2C1C(c1ccc([N+](=O)[O-])cc1)=NN2Cc1ccccc1 (stereo not given),-71.6% (active)
9,Cc1ccccc1-c1csc(C(O)c2cccc(Cl)c2)n1 (stereo not given),-10.3%
10,CCCC(=O)Nc1cc(C(=O)NCc2ccc(OC)cc2)ccc1S(=O)(=O)c1ccc(Cl)cc1,12.9%
11,COc1ccc(C(=O)Nc2ccc3nc(N4CCCCC4)cc(C)c3c2)cc1OC,-31.4% and -29.2%
12,Cc1nn(C(C)C(=O)NCCC2=CCCCC2)c(=O)c2nn(-c3ccccc3)c(C)c12 (stereo not given),-28.7%
13,O=C(CCCN1C(=O)/C(=C/c2ccco2)SC1=S)Nc1ccccc1,-96.7% (active)
14,CC(C)c1ccc(O)c(CN2CCN(c3ccccc3)CC2)c1,12.7%
15,COCC(C)n1c(SCc2ccc(C(=O)OC)o2)nc2ccccc2c1=O (stereo not given),-23%
16,Cc1cccc(C)c1NC(=O)C1CCCN1C(=O)OC(C)(C)C (stereo not given),-2.93%
17,COc1cc2nc(SCc3ccc(F)cc3)n3nc(CCn4c(C)nc5ccccc54)nc3c2cc1OC,-1.21%
18,O=C(CCCCn1c(=O)c2ccccc2n(CC(=O)Nc2cccc(C(F)(F)F)c2)c1=O)NCc1ccc2c(c1)OCO2,-22.6%
19,CCOc1ccc(NC(=O)CCC(=O)N2CC(C)Oc3ccc(C)cc32)cc1 (stereo not given),-10.3%
20,COc1cc2[nH]c(=S)n(CCN3CCCCC3C)c(=O)c2cc1OC (stereo not given),-75.7% (active)
21,O=C1C=C(c2cccc(Cl)c2O)C[C@@H](c2ccc(F)cc2)C1,15.9%
22,COC(=O)c1scc(-c2ccccc2)c1S(=O)(=O)Nc1ccccc1,-65.6% (active)
23,O=C(Nc1cccc(Cl)c1N1CCOCC1)c1cccnc1,-21.6%

row,SMILES,"activity change, negative = inhibition"
1,CCC(C)NCCOCCOc1ccc(Br)cc1C (stereo not given),-37.4%
2,COc1cc(C2NC(=O)NC(c3ccccc3)=C2C(C)=O)c(Br)cc1OCC(N)=O (stereo not given),-0.681%
3,COc1ccc(NC(=O)c2ccco2)cc1NC(=O)COc1ccc(C)c(C)c1,23.1%
4,NC(=O)C1CCN(C(=O)c2ccc(F)c(S(=O)(=O)N3CCOCC3)c2)CC1,-6.8%
5,Fc1ccc(-c2nc(Nc3cccc(Cl)c3)nc3c2COc2ccccc2-3)cc1,-30.5%
6,COc1ccc(C(=O)COC(=O)c2c(C)noc2C)cc1Cl,-19.5%
7,Cc1cccn2c(=O)c3cc(C(=O)NCCN4CCOCC4)c(=N)n(Cc4cccnc4)c3nc12,-86% (active)
8,COc1ccc(C(=O)NC2CCCc3c2cnn3-c2cccc(C)c2C)c(OC)n1 (stereo not given),-87% (active)
9,Cn1nccc1NS(=O)(=O)c1ccc(F)cc1,19.9%
10,CCN(CC)CCNC(=O)CN1N=C(c2ccc(OC)cc2)CCC1=O,29.3%
11,CC(=O)c1ccc(NC(=O)CSc2nc(-c3ccccc3F)nc3c2c(=O)n(C)c(=O)n3C)cc1,0.932%
12,Cc1ccc(NC(=O)CCCNC(=O)c2ccc(Cl)cc2)cc1S(=O)(=O)N1CCCCC1,-15.5%
13,COc1ccc(-c2noc(CCC(=O)N3CCN(c4cccc(C)c4)CC3)n2)cc1,1.95%
14,O=C(NCCC1CCCCN1S(=O)(=O)c1ccc(F)cc1)C(=O)NC1CC1 (stereo not given),-34%
15,COc1ccc(-c2cc(C(F)(F)F)nc(SCC(=O)N(C)Cc3ccccc3)n2)cc1OC,-16.1%
16,O=C(CC1(O)C(=O)N(CN2CCOCC2)c2ccccc21)c1ccccc1 (stereo not given),23.8%
17,COc1cc(NC(=O)CCn2nc(C)cc2C)cc(OC)c1OC,9.6%
18,Cc1oc2ccc(O)c(CN3CCOCC3)c2c1C(=O)Nc1cccc(Cl)c1C,0.476%
19,COc1ccc(CN2CCCCC2C)cc1OC (stereo not given),13.3%
20,CC(C)[C@@H](C(=O)OCC(=O)c1ccc2c(c1)NC(=O)CO2)N1C(=O)c2ccccc2C1=O,43.1%
21,CC1(c2nnc(Cc3ccccc3)o2)CC(c2ccccc2F)=NO1 (stereo not given),4.15%
22,Cc1nn(Cc2ccccc2)c(C)c1NS(=O)(=O)c1ccccc1,18.1%
